Source: PubChem BioAssay (EPA / NIEHS)
Results filed as inconclusive are left out. Calls of active or inactive are those of the source. Rule for the calls, unless noted: active = hit-call score of the fitted dose curve at least 0.9, where 1 is the maximum; inconclusive = response in the unintended direction; inactive = score below 0.9.

Legend:
[1] = target: human Thyroid hormone Receptor alpha (TRa), THRA (gene 7067) (UniProt P10827); test: ATG_hTRa_XSP1: Attagene TRANS-FACTORIAL Multi-Species (XSP1) HepG2 Assay for human Thyroid hormone Receptor alpha (TRa) (AID 2283805)
Summary of the method: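 HepG2 cells transiently transfected with GAL4-UAS reporter units expressing chimeric NR-Gal4 proteins, dosed 24 hours with 3 nM 6-alpha-fluorotestosterone present. Reporter mRNA measured by RT-PCR and capillary electrophoresis; gain of signal fitted versus DMSO.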

[2] = tested on: turtle Thyroid Hormone Receptor, alpha (TRa), gene 101949057; test: ATG_trTRa_XSP1: Attagene TRANS-FACTORIAL Multi-Species (XSP1) HepG2 Assay for turtle Thyroid Hormone Receptor, alpha (TRa) (AID 2283806)
Summary of the method: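 HepG2 cells transiently transfected with GAL4-UAS reporter units and chimeric receptor-Gal4 constructs, with 3 nM 6-alpha-fluorotestosterone present. Reporter mRNA was quantified 24 h after dosing by RT-PCR, 6-FAM labelling and capillary electrophoresis; gain of signal versus DMSO.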

[3] = target: zebrafish Thyroid Hormone Receptor alpha (TRa), thraa (gene 30670) (UniProt Q98867); test: ATG_zfTRa_XSP1: Attagene TRANS-FACTORIAL Multi-Species (XSP1) HepG2 Assay for zebrafish Thyroid Hormone Receptor alpha (TRa) (AID 2283807)
Summary of the method: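 HepG2 cells transiently transfected with GAL4-UAS reporter units including a zebrafish TRa–Gal4 chimera, dosed 24 h with 3 nM 6-alpha-fluorotestosterone present. Reporter mRNA quantified by RT-PCR and capillary electrophoresis; gain versus DMSO.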

[4] = target: human Thyroid hormone Receptor beta (TRb), THRB (gene 7068) (UniProt P10828); test: ATG_hTRb_XSP1: Attagene TRANS-FACTORIAL Multi-Species (XSP1) HepG2 Assay for human Thyroid hormone Receptor beta (TRb) (AID 2283808)
Summary of the method: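 HepG2 cells transiently transfected with reporter units driving GAL4-UAS reporters for chimeric NR-Gal4 proteins; 24 h chemical exposure with 3 nM 6-alpha-fluorotestosterone present. Reporter mRNA quantified by RT-PCR and capillary electrophoresis, gain of signal versus DMSO.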

[5] = target: zebrafish Thyroid Hormone Receptor beta (TRb), thrb (gene 30607) (UniProt Q9PVE4); test: ATG_zfTRb_XSP1: Attagene TRANS-FACTORIAL Multi-Species (XSP1) HepG2 Assay for zebrafish Thyroid Hormone Receptor beta (TRb) (AID 2283809)
Summary of the method: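 HepG2 cells transiently transfected with multiplexed GAL4-UAS reporter units expressing chimeric zebrafish TRb–Gal4. Dosed 24 h with 3 nM 6-alpha-fluorotestosterone present; reporter mRNA measured by RT-PCR, HpaI digestion and capillary electrophoresis; gain of signal versus DMSO.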

[6] = ATG_XTT_Cytotoxicity_XSP1: Cytotoxicity Assessment in the Attagene TRANS-FACTORIAL Multi-Species (XSP1) HepG2 Assay (AID 2283810)
Summary of the method: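 XTT viability readout taken at 24 hours post-dosing in HepG2 liver cells co-treated with 3 nM 6-alpha-fluorotestosterone. Signal loss relative to DMSO controls reflects cytotoxicity.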

[7] = ATG_M_06_XSP2: Attagene TRANS-FACTORIAL Multi-Species (XSP2) HepG2 Assay for M06 Transcription Factor (Internal Marker) (AID 2283811);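 note: internal background marker reporter mRNA measured by RT-PCR and capillary electrophoresis; hits are increases in signal above the DMSO baseline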
Summary of the method: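 HepG2, multiplexed reporter transfection; 24 h dosing; AR stimulated with 3 nM 6-alpha-fluorotestosterone + 1.5 nM norgestrel; RNA → RT-PCR → 6-FAM primer extension → HpaI → CE. Positive direction vs DMSO.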

[8] = tested on: turtle Estrogen Receptor (ERa), gene 101933533; test: ATG_trERa_XSP2: Attagene TRANS-FACTORIAL Multi-Species (XSP2) HepG2 Assay for turtle Estrogen Receptor (ERa) (AID 2283812);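 note: human HepG2 liver cells transiently expressing turtle ERa-Gal4 chimeric receptor; actives raise reporter signal above DMSO so AC50 reflects agonist activity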
Summary of the method: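 HepG2 cells transiently transfected with GAL4-UAS reporter units expressing turtle ERa-Gal4 chimera. Reporter mRNA measured after 24 h dosing by RT-PCR, fluorescent labelling and capillary electrophoresis; gain of signal fitted versus DMSO.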

[9] = target: Estrogen receptor beta (Homo sapiens) (UniProt Q92731); test: ATG_hERb_XSP2: Attagene TRANS-FACTORIAL Multi-Species (XSP2) HepG2 Assay for human Estrogen Receptor (ERb) (AID 2283813);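 note: actives raise reporter mRNA above DMSO so AC50 reflects agonist induction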
Summary of the method: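 HepG2 cells transiently transfected with GAL4-UAS reporter units and chimeric human ERb-Gal4, 24 h exposure. Reporter mRNA quantified by RT-PCR with FAM labelling, HpaI digestion and capillary electrophoresis; gain of signal versus DMSO.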

[10] = target: GAL4 Transcription Factor (Internal Marker), GAL4 (gene 855828) (UniProt P04386); test: ATG_GAL4_XSP2: Attagene TRANS-FACTORIAL Multi-Species (XSP2) HepG2 Assay for GAL4 Transcription Factor (Internal Marker) (AID 2283814);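 note: GAL4 reporter mRNA background control in MRTU transfected cells not a receptor target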
Summary of the method: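 HepG2 cells transiently transfected with GAL4-UAS reporter units, stimulated with 3 nM 6-alpha-fluorotestosterone plus 1.5 nM norgestrel, dosed 24 h. Reporter mRNA by RT-PCR/capillary electrophoresis; gain-of-signal fit versus DMSO, background control.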

[11] = target: chicken Estrogen Receptor (ERa), ESR1 (gene 396099) (UniProt P06212); test: ATG_chERa_XSP2: Attagene TRANS-FACTORIAL Multi-Species (XSP2) HepG2 Assay for chicken Estrogen Receptor (ERa) (AID 2283817);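 note: actives raise reporter signal above DMSO so AC50 reflects ER activation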
Summary of the method: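 Transient MRTU transfection of HepG2 → 24 h chemical dosing → TriZol RNA, oligo(dT) RT → PCR, 6-FAM primer extension, HpaI digest → CE quantitation of chicken ERa-Gal4-driven reporter mRNA. Positive direction vs DMSO.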

[12] = tested on: zebrafish Estrogen Receptor (ER2a), gene 317734; test: ATG_zfER2a_XSP2: Attagene TRANS-FACTORIAL Multi-Species (XSP2) HepG2 Assay for zebrafish Estrogen Receptor (ER2a) (AID 2283818);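 note: hits raise reporter mRNA so AC50 reflects activation of zebrafish ER2a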
Summary of the method: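 HepG2 cells transiently transfected with GAL4-UAS reporter units and chimeric zebrafish ER2a-Gal4, exposed 24 h; medium contains 3 nM 6-alpha-fluorotestosterone and 1.5 nM norgestrel. Reporter mRNA quantified by RT-PCR, HpaI digestion, capillary electrophoresis; gain versus DMSO.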

[13] = tested on: frog Estrogen Receptor (ER), gene 398734; test: ATG_frER1_XSP2: Attagene TRANS-FACTORIAL Multi-Species (XSP2) HepG2 Assay for frog Estrogen Receptor (ER) (AID 2283821);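 note: hits raise reporter mRNA above DMSO baseline so potency means agonist or activator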
Summary of the method: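 Steps: transfect HepG2 with multiple reporter transcription units; treat with chemical for 24 h; isolate RNA, reverse-transcribe, PCR-amplify, label with 6-FAM, digest with HpaI; resolve fragments by capillary electrophoresis. Signal is scored against DMSO.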

[14] = tested on: zebrafish Estrogen Receptor (ER2b), gene 317733; test: ATG_zfER2b_XSP2: Attagene TRANS-FACTORIAL Multi-Species (XSP2) HepG2 Assay for zebrafish Estrogen Receptor (ER2b) (AID 2283823);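 note: fitted upward as reporter gain over DMSO so potency reflects activation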
Summary of the method: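 Read-out: fluorescent reporter mRNA, measured by RT-PCR then capillary electrophoresis after HpaI digestion. HepG2 cells carried transiently transfected multi-reporter TRANS constructs (NR-Gal4 chimeras); 24 h chemical exposure; activity scored upward versus DMSO control.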

[15] = tested on: frog Estrogen Receptor (ER2), gene 100174814; test: ATG_frER2_XSP2: Attagene TRANS-FACTORIAL Multi-Species (XSP2) HepG2 Assay for frog Estrogen Receptor (ER2) (AID 2283828)
Summary of the method: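 Multiplexed transactivation in HepG2: frog estrogen receptor fused to Gal4 drives a UAS reporter. Signal is reporter mRNA after 24 h treatment.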

[16] = target: Peroxisome proliferator-activated receptor gamma (Homo sapiens) (UniProt P37231); test: ATG_hPPARg_XSP2: Attagene TRANS-FACTORIAL Multi-Species (XSP2) HepG2 Assay for human Peroxisome Proliferator-activated Receptor gamma (PPARg) (AID 2283829);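 note: actives raise reporter mRNA above DMSO so AC50 reflects PPARg activation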
Summary of the method: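 HepG2 cells transiently transfected with multiplexed GAL4-UAS reporter units for chimeric NR-Gal4 receptors, dosed 24 h. Reporter mRNA quantified by RT-PCR, 6-FAM labeling, HpaI digestion and capillary electrophoresis; gain-of-signal fitted against DMSO baseline.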

[17] = target: Nuclear receptor subfamily 1 group I member 2 (Mus musculus) (UniProt O54915); test: ATG_mPXR_XSP2: Attagene TRANS-FACTORIAL Multi-Species (XSP1) HepG2 Assay for mouse Pregnane X Receptor (PXR) (AID 2283831)
Summary of the method: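 HepG2 cells transiently transfected with GAL4-UAS reporter units expressing chimeric NR-GAL4 proteins; reporter mRNA measured 24 h after dosing by RT-PCR with 6-FAM labelling and capillary electrophoresis, gain of signal relative to DMSO.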

[18] = target: zebrafish Thyroid Hormone Receptor alpha (TRa), thraa (gene 30670) (UniProt Q98867); test: ATG_zfTRa_XSP2: Attagene TRANS-FACTORIAL Multi-Species (XSP1) HepG2 Assay for zebrafish Thyroid Hormone Receptor alpha (TRa) (AID 2283832);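 note: actives raise zebrafish TRa-Gal4 reporter transcript above DMSO baseline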
Summary of the method: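 Transient transfection of human HepG2 with GAL4-UAS reporter units, then 24 h chemical treatment. RNA isolated, reverse-transcribed, PCR-amplified, FAM-labelled, HpaI-digested and run on capillary electrophoresis. Gain-of-signal relative to DMSO.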

[19] = tested on: turtle Thyroid Hormone Receptor, alpha (TRa), gene 101949057; test: ATG_trTRa_XSP2: Attagene TRANS-FACTORIAL Multi-Species (XSP1) HepG2 Assay for turtle Thyroid Hormone Receptor, alpha (TRa) (AID 2283834);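 note: hits raise reporter mRNA over the DMSO baseline so AC50 marks activators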
Summary of the method: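 HepG2 cells transiently transfected with multiplexed GAL4-UAS reporter units expressing chimeric NR-Gal4 proteins were dosed for 24 hours. Reporter mRNA was quantified by RT-PCR with 6-FAM labelling and capillary electrophoresis, gain of signal scored against DMSO.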

[20] = ATG_M_61_XSP2: Attagene TRANS-FACTORIAL Multi-Species (XSP2) HepG2 Assay for M61 Transcription Factor (Internal Marker) (AID 2283835; active = hit-call score of the fitted dose curve at least 0.9, where 1 is the maximum; inactive = score below 0.9;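 note: reporter mRNA of an internal background marker read by RT-PCR and capillary electrophoresis; active means a rise in signal above the DMSO baseline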)
Summary of the method: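 First, HepG2 cells are transfected with reporter units under GAL4-UAS control. Next, chemicals are applied for 24 h. Then total RNA is reverse-transcribed, amplified, fluorescently labelled and sized by capillary electrophoresis, with gain of signal scored against DMSO.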

Measured: AC50

zebrafish Thyroid Hormone Receptor alpha (TRa), thraa (gene 30670), sequence (Q98867 whole entry, looked up, the tested form may be a part): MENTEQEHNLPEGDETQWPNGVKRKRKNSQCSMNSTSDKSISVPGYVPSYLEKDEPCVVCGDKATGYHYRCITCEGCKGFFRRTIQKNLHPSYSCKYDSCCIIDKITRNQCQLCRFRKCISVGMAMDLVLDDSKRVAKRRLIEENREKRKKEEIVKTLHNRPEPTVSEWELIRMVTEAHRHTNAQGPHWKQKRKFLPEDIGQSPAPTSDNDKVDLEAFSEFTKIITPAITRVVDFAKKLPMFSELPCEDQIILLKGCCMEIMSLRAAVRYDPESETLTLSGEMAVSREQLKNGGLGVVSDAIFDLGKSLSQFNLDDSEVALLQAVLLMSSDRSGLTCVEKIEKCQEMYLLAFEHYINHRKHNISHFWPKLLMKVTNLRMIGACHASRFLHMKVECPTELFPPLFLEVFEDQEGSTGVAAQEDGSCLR
Estrogen receptor beta (Homo sapiens), sequence (Q92731 whole entry, looked up, the tested form may be a part): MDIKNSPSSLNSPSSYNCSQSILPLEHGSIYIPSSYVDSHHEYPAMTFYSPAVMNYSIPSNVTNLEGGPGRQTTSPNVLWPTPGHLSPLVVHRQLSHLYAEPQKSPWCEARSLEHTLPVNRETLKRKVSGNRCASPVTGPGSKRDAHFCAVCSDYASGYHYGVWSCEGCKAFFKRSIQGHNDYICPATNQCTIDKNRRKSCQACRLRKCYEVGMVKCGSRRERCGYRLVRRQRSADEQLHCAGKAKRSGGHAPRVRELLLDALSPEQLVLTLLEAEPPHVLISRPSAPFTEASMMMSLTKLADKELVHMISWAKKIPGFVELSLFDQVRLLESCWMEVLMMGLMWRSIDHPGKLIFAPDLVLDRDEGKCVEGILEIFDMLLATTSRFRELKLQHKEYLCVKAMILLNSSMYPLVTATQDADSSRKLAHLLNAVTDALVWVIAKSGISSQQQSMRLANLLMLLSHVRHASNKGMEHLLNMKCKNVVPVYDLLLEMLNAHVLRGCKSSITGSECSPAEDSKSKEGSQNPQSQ
chicken Estrogen Receptor (ERa), ESR1 (gene 396099), sequence (P06212 whole entry, looked up, the tested form may be a part): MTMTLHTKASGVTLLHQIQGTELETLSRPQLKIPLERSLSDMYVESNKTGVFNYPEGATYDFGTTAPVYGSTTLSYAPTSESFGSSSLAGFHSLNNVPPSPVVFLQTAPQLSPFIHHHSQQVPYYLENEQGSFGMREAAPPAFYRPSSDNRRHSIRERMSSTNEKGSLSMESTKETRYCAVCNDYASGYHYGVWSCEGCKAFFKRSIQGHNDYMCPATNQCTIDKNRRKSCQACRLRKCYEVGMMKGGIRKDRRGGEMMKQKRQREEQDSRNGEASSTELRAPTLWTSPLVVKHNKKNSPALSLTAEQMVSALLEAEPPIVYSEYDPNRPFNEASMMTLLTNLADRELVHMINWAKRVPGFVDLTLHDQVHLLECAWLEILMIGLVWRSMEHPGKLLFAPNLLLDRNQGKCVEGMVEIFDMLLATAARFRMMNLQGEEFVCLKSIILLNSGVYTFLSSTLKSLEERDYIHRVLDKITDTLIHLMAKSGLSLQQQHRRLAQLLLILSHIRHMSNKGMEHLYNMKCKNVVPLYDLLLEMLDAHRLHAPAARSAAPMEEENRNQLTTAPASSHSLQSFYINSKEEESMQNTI
Peroxisome proliferator-activated receptor gamma (Homo sapiens), sequence (P37231 whole entry, looked up, the tested form may be a part): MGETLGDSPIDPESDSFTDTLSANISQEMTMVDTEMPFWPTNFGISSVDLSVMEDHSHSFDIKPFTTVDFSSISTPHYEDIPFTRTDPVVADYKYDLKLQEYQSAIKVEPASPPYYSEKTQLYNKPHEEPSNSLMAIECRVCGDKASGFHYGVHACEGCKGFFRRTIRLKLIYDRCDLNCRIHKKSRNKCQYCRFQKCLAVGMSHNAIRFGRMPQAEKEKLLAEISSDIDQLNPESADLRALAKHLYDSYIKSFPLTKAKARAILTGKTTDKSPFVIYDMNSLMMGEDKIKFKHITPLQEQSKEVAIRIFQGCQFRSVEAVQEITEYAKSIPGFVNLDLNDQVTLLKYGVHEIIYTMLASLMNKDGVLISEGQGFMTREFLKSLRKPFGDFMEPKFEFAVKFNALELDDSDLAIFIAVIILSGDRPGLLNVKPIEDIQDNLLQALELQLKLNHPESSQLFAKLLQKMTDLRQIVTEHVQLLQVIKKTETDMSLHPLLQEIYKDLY
GAL4 Transcription Factor (Internal Marker), GAL4 (gene 855828), sequence (P04386 whole entry, looked up, the tested form may be a part): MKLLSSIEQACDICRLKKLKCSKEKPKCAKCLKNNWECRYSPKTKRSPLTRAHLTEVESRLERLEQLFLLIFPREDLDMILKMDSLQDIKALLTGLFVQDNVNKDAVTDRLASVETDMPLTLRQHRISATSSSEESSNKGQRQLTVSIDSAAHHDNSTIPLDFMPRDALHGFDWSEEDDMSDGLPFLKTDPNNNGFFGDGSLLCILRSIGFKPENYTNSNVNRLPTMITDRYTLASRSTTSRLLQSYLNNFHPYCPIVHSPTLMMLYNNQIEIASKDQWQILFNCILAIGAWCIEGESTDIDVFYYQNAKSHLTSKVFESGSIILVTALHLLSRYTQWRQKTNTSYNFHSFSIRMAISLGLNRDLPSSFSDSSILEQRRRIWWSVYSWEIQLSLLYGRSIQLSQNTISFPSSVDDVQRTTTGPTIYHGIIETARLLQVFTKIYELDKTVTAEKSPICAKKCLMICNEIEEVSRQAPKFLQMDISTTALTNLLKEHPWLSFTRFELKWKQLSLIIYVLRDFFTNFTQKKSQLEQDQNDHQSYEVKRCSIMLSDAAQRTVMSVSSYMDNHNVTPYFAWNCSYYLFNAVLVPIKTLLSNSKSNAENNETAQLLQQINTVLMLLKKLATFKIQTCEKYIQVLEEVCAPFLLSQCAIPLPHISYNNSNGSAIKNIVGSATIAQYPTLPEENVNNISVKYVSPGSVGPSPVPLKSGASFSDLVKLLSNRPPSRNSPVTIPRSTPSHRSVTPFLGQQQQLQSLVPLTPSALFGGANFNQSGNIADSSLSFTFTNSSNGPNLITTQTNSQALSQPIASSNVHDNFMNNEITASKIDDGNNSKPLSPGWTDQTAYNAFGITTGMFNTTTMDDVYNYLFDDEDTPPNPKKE
Nuclear receptor subfamily 1 group I member 2 (Mus musculus), sequence (O54915 whole entry, looked up, the tested form may be a part): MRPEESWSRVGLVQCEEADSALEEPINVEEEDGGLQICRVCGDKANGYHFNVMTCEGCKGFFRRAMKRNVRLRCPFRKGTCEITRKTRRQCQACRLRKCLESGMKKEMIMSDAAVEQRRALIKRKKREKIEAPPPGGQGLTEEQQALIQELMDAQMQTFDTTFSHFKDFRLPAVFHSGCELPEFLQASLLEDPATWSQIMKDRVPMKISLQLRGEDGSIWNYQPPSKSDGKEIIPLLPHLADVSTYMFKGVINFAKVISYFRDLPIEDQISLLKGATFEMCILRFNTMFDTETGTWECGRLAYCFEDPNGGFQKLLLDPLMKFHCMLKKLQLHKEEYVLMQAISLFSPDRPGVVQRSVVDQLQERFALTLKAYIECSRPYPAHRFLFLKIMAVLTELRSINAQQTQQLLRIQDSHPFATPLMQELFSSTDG
human Thyroid hormone Receptor beta (TRb), THRB (gene 7068), sequence (P10828 whole entry, looked up, the tested form may be a part): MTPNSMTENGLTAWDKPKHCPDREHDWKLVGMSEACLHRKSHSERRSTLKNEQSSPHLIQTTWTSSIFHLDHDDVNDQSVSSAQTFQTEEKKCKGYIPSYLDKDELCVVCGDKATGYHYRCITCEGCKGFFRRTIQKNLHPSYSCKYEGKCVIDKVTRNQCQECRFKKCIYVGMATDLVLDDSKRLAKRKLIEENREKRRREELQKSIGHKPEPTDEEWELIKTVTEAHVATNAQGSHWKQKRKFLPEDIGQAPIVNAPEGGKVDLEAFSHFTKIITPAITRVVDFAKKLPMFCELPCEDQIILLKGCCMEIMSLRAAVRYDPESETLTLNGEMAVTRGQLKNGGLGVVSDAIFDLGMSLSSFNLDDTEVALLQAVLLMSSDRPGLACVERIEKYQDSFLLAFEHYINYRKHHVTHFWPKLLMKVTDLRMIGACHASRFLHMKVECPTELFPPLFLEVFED
zebrafish Thyroid Hormone Receptor beta (TRb), thrb (gene 30607), sequence (Q9PVE4 whole entry, looked up, the tested form may be a part): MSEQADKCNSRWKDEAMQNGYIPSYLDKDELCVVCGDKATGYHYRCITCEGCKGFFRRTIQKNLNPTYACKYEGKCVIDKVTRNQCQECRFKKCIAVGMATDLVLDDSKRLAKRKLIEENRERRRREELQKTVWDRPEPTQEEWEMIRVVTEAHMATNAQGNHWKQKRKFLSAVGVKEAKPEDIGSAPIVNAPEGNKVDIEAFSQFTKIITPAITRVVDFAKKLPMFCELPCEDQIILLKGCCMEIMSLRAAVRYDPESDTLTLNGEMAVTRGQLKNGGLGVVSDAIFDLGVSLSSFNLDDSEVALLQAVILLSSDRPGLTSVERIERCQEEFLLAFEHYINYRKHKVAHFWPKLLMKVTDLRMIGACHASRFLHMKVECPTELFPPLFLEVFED
human Thyroid hormone Receptor alpha (TRa), THRA (gene 7067), sequence (P10827 whole entry, looked up, the tested form may be a part): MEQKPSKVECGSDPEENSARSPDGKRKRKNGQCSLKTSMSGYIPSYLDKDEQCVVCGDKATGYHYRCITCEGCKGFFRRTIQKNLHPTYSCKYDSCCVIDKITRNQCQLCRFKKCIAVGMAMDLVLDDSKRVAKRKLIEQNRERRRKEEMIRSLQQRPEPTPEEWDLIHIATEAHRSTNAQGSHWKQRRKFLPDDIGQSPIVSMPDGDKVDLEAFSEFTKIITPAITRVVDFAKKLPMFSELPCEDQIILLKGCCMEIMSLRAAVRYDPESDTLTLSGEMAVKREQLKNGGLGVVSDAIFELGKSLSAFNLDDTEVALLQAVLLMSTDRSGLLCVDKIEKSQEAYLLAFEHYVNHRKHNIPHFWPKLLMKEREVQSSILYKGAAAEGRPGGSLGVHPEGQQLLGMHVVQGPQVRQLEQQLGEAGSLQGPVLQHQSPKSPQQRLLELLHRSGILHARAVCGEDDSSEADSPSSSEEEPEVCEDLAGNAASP

C[C@]12CC[C@@H]3c4ccc(O)cc4CC[C@H]3[C@@H]1C[C@@H](O)[C@@H]2O
active: [8] 30.6 nM | [9] 10.2 nM | [11] 72.5 nM | [12] 100 nM | [14] 30.8 nM
inactive: all other assays above
